# Assay results from PubChem BioAssay (EPA / NIEHS).
# Active and inactive are the calls of the source. How the source made its calls: active means hit-call score of the fitted dose curve at least 0.9, where 1 is the maximum; inactive means score below 0.9.
# Assays:
# Conditions in all cases: mRNA level, 48 h; actives raise or lower the signal
# [1] = read-out: Insulin Like Growth Factor 1 (IGF1), IGF1 (gene 3479); assay: LTEA_HepaRG_IGF1: Life Technologies and Expression Analysis (LTEA) Assay for Insulin Like Growth Factor 1 (IGF1) using HepaRG (AID 2283506)
# Method in brief: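 Expression measured by TaqMan qRT-PCR on a Fluidigm array, with three housekeeping genes for normalisation, after 48 h treatment of HepaRG cells. Top concentration 100 uM with half-log steps, 0.5% DMSO vehicle, bidirectional fit.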
# [2] = read-out: Intercellular Adhesion Molecule 1 (ICAM1), ICAM1 (gene 3383); assay: LTEA_HepaRG_ICAM1: Life Technologies and Expression Analysis (LTEA) Assay for Intercellular Adhesion Molecule 1 (ICAM1) using HepaRG (AID 2283507)
# Method in brief: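 Gain or loss of transcript in HepaRG hepatic cells is quantified by qRT-PCR after 48 h chemical exposure (up to 100 uM, half-log steps), with DMSO as baseline.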
# [3] = read-out: Insulin-like growth factor-binding protein 1 (IGFBP1), IGFBP1 (gene 3484); assay: LTEA_HepaRG_IGFBP1: Life Technologies and Expression Analysis (LTEA) Assay for Insulin-like growth factor-binding protein 1 (IGFBP1) using HepaRG (AID 2283508)
# Method in brief: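 mRNA induction or loss was quantified by qRT-PCR after 48 h chemical exposure of human HepaRG cells, with 0.5% DMSO as vehicle and baseline. Concentration-response over eight points up to 100 uM.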
# [4] = read-out: Interleukin 6 Receptor (IL6R), IL6R (gene 3570); assay: LTEA_HepaRG_IL6R: Life Technologies and Expression Analysis (LTEA) Assay for Interleukin 6 Receptor (IL6R) using HepaRG (AID 2283510);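 on AC50: differentiated human HepaRG liver cells in serum-free induction medium; TaqMan qRT-PCR signal normalized to ACTB GAPDH and POLR2A housekeeping genes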
# Method in brief: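 IL6R transcript level by qRT-PCR after 48 h chemical exposure (8-point, half-log, max 100 uM, 0.5% DMSO vehicle) of HepaRG cells in serum-free induction medium. Normalized to three housekeeping genes; curves fitted in both directions relative to DMSO.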
# [5] = read-out: Potassium channel subfamily K member 1 (KCNK1), KCNK1 (gene 3775); assay: LTEA_HepaRG_KCNK1: Life Technologies and Expression Analysis (LTEA) Assay for Potassium channel subfamily K member 1 (KCNK1) using HepaRG (AID 2283511)
# Method in brief: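 Human HepaRG cultures receive test chemicals for 48 h in 0.5% DMSO, top concentration 100 uM with half-log dilutions. Induction or suppression of KCNK1 mRNA relative to DMSO is derived by bidirectional fitting of qRT-PCR data.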
# [6] = read-out: Keratin 19 (KRT19), KRT19 (gene 3880); assay: LTEA_HepaRG_KRT19: Life Technologies and Expression Analysis (LTEA) Assay for Keratin 19 (KRT19) using HepaRG (AID 2283512)
# Method in brief: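 Gene-expression endpoint in the human liver line HepaRG after 48 h exposure to up to 100 uM test chemical with 0.5% DMSO vehicle; KRT19 mRNA by qRT-PCR, analyzed bidirectionally versus DMSO.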
# [7] = read-out: JUN Transcription Factor, JUN (gene 3725); assay: LTEA_HepaRG_JUN: Life Technologies and Expression Analysis (LTEA) Assay for JUN Transcription Factor using HepaRG (AID 2283513)
# Method in brief: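 mRNA measured by TaqMan qRT-PCR after 48 h chemical exposure of HepaRG cultures; normalization to three housekeeping genes. Duplicate eight-point half-log curves from 100 uM in 0.5% DMSO; gain or loss fitted against DMSO baseline.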
# [8] = read-out: MicroRNA 122 (MIR122), gene 406906; assay: LTEA_HepaRG_MIR122: Life Technologies and Expression Analysis (LTEA) Assay for MicroRNA 122 (MIR122) using HepaRG (AID 2283516); further: the transcript read is the microRNA miR-122
# Method in brief: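 Expression measured by microfluidic qRT-PCR with three housekeeping genes for normalisation, after 48 h treatment of HepaRG cultures. Eight concentrations (top 100 uM, half-log steps, 0.5% DMSO vehicle) in duplicate; gain or loss fitted relative to vehicle.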
# [9] = read-out: matrix metalloproteinase-10 (MMP10), MMP10 (gene 4319); assay: LTEA_HepaRG_MMP10: Life Technologies and Expression Analysis (LTEA) Assay for matrix metalloproteinase-10 (MMP10) using HepaRG (AID 2283517)
# Method in brief: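 In differentiated HepaRG cultures kept in 0.5% DMSO, test chemicals act for 48 h over an eight-point range with a top dose of 100 uM. Expression is then quantified by TaqMan RT-PCR against ACTB, GAPDH and POLR2A.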
# MYC, MYC (gene 4609) = assay: LTEA_HepaRG_MYC: Life Technologies and Expression Analysis (LTEA) Assay for MYC using HepaRG (AID 2283518)
# Method in brief: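 Cells are thawed, plated and cultured 48 h, then treated for 48 h with test chemicals (eight half-log concentrations from 100 uM, 0.5% DMSO vehicle). RNA is isolated and MYC expression quantified by qRT-PCR against three housekeeping genes.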
# [10] = read-out: matrix metalloproteinase-3 (MMP3), MMP3 (gene 4314); assay: LTEA_HepaRG_MMP3: Life Technologies and Expression Analysis (LTEA) Assay for matrix metalloproteinase-3 (MMP3) using HepaRG (AID 2283519)
# Method in brief: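 Human liver HepaRG cultures received chemicals (top concentration 100 uM, 0.5% DMSO) for 48 h in duplicate. MMP3 mRNA induction or loss was then assessed via TaqMan qRT-PCR with housekeeping-gene normalisation.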
# [11] = read-out: Paternally Expressed 10 (PEG10), PEG10 (gene 23089); assay: LTEA_HepaRG_PEG10: Life Technologies and Expression Analysis (LTEA) Assay for Paternally Expressed 10 (PEG10) using HepaRG (AID 2283520);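 on AC50: differentiated HepaRG human liver cells in serum-free induction medium with 0.5% DMSO; PEG10 transcript by qRT-PCR normalised to ACTB GAPDH and POLR2A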
# Method in brief: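 PEG10 transcript measured by Fluidigm qRT-PCR, normalized to three housekeeping genes, in HepaRG cells treated 48 h (highest 100 uM, half-log steps, 0.5% DMSO vehicle). Cells plated 48 h before switching to serum-free induction medium.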
# [12] = read-out: Nuclear factor NF-kappa-B p105 subunit (Homo sapiens) (UniProt P19838); assay: LTEA_HepaRG_NFKB1: Life Technologies and Expression Analysis (LTEA) Assay for Nuclear Factor Kappa B Subunit 1 (NFKB1) using HepaRG (AID 2283521);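 further: differentiated human HepaRG liver cells in serum-free induction medium; TaqMan qRT-PCR transcript normalised to ACTB GAPDH and POLR2A housekeeping genes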
# Method in brief: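 HepaRG, 48 h exposure; 8-pt half-log series from 100 uM in 0.5% DMSO; duplicates. Readout: NFKB1 mRNA by qRT-PCR (Fluidigm arrays), housekeeping-normalized. Gain/loss fit vs DMSO baseline.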
# [13] = read-out: Protein phosphatase 2A (PPP2R4), PTPA (gene 5524); assay: LTEA_HepaRG_PPP2R4: Life Technologies and Expression Analysis (LTEA) Assay for Protein phosphatase 2A (PPP2R4) using HepaRG (AID 2283522)
# Method in brief: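 Expression was quantified by Fluidigm qRT-PCR normalised to three housekeeping genes after 48 h treatment. Human HepaRG cells received an 8-point series from 100 µM downward by half-logs, in duplicate with 0.5% DMSO vehicle and 1 mM phenobarbital as induction control.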
# [14] = read-out: Phosphatase and tensin (PTEN), PTEN (gene 5728); assay: LTEA_HepaRG_PTEN: Life Technologies and Expression Analysis (LTEA) Assay for Phosphatase and tensin (PTEN) using HepaRG (AID 2283523)
# Method in brief: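 Expression of PTEN is quantified in the human liver line HepaRG following two days of dosing (top concentration 100 uM, half-log dilutions, 0.5% DMSO). Values derive from bidirectional curve fitting relative to DMSO controls.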
# [15] = read-out: solute carrier (SLC22A1), SLC22A1 (gene 6580); assay: LTEA_HepaRG_SLC22A1: Life Technologies and Expression Analysis (LTEA) Assay for solute carrier (SLC22A1) using HepaRG (AID 2283524);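 on AC50: differentiated human HepaRG liver cells in serum-free induction medium; TaqMan qRT-PCR normalized to ACTB GAPDH and POLR2A housekeeping genes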
# Method in brief: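 Transcript induction or suppression of SLC22A1 in human HepaRG cultures is scored after 48 h chemical treatment, with DMSO (0.5%) as baseline for bidirectional fitting. Concentrations span eight half-log points topping at 100 uM.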
# [16] = read-out: Pyruvate Dehydrogenase Kinase 4 (PDK4), PDK4 (gene 5166); assay: LTEA_HepaRG_PDK4: Life Technologies and Expression Analysis (LTEA) Assay for Pyruvate Dehydrogenase Kinase 4 (PDK4) using HepaRG (AID 2283525)
# Method in brief: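 Eight-point, half-log concentration series (max 100 uM, 0.5% DMSO) applied to differentiated HepaRG cells for 48 h in duplicate. Endpoint: PDK4 mRNA induction or repression by qRT-PCR against DMSO baseline.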
# [17] = read-out: Lipoprotein lipase (LPL), LPL (gene 4023); assay: LTEA_HepaRG_LPL: Life Technologies and Expression Analysis (LTEA) Assay for Lipoprotein lipase (LPL) using HepaRG (AID 2283515)
# Method in brief: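 Concentration-response testing used half-log steps from 100 uM in 0.5% DMSO on human HepaRG cells, 48 h, duplicate wells. Phenobarbital 1 mM served as induction control; LPL mRNA was normalized to ACTB, GAPDH, POLR2A.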
# Chain of Nuclear factor NF-kappa-B p105 subunit (Homo sapiens) (P19838 whole entry, looked up): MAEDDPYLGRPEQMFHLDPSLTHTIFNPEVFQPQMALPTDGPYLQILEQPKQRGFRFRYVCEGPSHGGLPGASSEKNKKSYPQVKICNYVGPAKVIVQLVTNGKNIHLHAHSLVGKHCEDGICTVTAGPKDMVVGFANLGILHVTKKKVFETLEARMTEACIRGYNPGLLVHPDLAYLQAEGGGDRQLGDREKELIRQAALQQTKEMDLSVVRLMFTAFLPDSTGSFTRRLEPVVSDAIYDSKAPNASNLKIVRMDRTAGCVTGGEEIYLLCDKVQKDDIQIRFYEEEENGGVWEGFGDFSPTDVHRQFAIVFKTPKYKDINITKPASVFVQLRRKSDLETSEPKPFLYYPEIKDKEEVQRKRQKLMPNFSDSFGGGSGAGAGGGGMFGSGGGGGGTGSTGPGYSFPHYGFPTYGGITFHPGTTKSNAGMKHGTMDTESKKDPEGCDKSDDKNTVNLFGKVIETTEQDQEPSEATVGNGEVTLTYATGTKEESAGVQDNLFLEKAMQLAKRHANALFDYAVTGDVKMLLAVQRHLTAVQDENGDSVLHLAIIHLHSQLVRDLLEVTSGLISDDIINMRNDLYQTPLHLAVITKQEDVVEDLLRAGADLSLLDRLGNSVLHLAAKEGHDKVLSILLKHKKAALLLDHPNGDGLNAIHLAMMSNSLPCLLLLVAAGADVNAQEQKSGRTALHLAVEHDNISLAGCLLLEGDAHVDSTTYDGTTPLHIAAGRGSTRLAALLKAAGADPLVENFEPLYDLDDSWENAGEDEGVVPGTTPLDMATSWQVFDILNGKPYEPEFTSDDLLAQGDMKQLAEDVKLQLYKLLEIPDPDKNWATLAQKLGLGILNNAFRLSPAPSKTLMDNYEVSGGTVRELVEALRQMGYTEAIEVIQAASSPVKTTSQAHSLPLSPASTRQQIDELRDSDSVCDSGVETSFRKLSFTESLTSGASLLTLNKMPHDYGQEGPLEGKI
structure (smiles),measurement,setting,value
C[C@]12C[C@H](O)[C@H]3[C@@H](CCC4=CC(=O)CC[C@@]43C)[C@@H]1CC[C@@H]2C(=O)CO,outcome,[1],inactive
same,outcome,[2],inactive
same,outcome,[3],inactive
same,outcome,[4],inactive
same,outcome,[5],inactive
same,outcome,[6],inactive
same,outcome,[7],inactive
same,outcome,[8],inactive
same,outcome,[9],inactive
same,outcome,"MYC, MYC (gene 4609)",inactive
same,outcome,[10],inactive
same,outcome,[11],inactive
same,outcome,[12],inactive
same,outcome,[13],inactive
same,outcome,[14],inactive
same,outcome,[15],inactive
same,outcome,[16],inactive
CCOC(=O)COc1cc(-n2ncc(C(F)(F)F)c(C)c2=O)c(F)cc1Cl,outcome,[1],inactive
same,outcome,[2],inactive
same,outcome,[3],inactive
same,outcome,[4],inactive
same,outcome,[5],inactive
same,outcome,[6],inactive
same,outcome,[7],inactive
same,outcome,[17],inactive
same,outcome,[8],inactive
same,outcome,[9],inactive
same,outcome,"MYC, MYC (gene 4609)",inactive
same,outcome,[10],inactive
same,outcome,[11],inactive
same,outcome,[13],inactive
same,outcome,[14],inactive
same,outcome,[15],inactive
same,outcome,[16],inactive
CCOC(=O)NCCOc1ccc(Oc2ccccc2)cc1,AC50,[1],89.5 µM (active)
same,outcome,[2],inactive
same,AC50,[3],73.1 µM (active)
same,AC50,[4],20.7 µM (active)
same,outcome,[5],inactive
same,AC50,[6],89.8 µM (active)
same,outcome,[7],inactive
same,AC50,[8],75.3 µM (active)
same,AC50,[9],50 µM (active)
same,AC50,"MYC, MYC (gene 4609)",79.9 µM (active)
same,AC50,[10],50 µM (active)
same,AC50,[11],29 µM (active)
same,outcome,[12],inactive
same,outcome,[13],inactive
same,outcome,[14],inactive
same,AC50,[15],84.9 µM (active)
same,outcome,[16],inactive
CC(=O)S[C@@H]1CC2=CC(=O)CC[C@]2(C)[C@H]2CC[C@@]3(C)[C@@H](CC[C@@]34CCC(=O)O4)[C@H]12,AC50,[1],68.7 µM (active)
same,outcome,[2],inactive
same,outcome,[3],inactive
same,AC50,[4],63.3 µM (active)
same,outcome,[5],inactive
same,outcome,[6],inactive
same,outcome,[7],inactive
same,AC50,[8],67.5 µM (active)
same,AC50,[9],76.1 µM (active)
same,outcome,"MYC, MYC (gene 4609)",inactive
same,outcome,[10],inactive
same,outcome,[11],inactive
same,outcome,[13],inactive
same,outcome,[14],inactive
same,AC50,[15],55.5 µM (active)
same,AC50,[16],50 µM (active)
CC(C)(C)[C@@H](O)[C@@H](Cc1ccc(Cl)cc1)n1cncn1,outcome,[1],inactive
same,outcome,[2],inactive
same,outcome,[3],inactive
same,outcome,[4],inactive
same,outcome,[5],inactive
same,outcome,[6],inactive
same,outcome,[7],inactive
same,outcome,[8],inactive
same,outcome,[9],inactive
same,outcome,"MYC, MYC (gene 4609)",inactive
same,outcome,[11],inactive
same,outcome,[12],inactive
same,outcome,[13],inactive
same,outcome,[14],inactive
same,outcome,[15],inactive
same,outcome,[16],inactive
O=C(c1ccc(O)cc1O)c1ccc(O)cc1O,outcome,[1],inactive
same,outcome,[2],inactive
same,outcome,[3],inactive
same,outcome,[4],inactive
same,outcome,[5],inactive
same,outcome,[6],inactive
same,outcome,[7],inactive
same,outcome,[8],inactive
same,outcome,[9],inactive
same,outcome,"MYC, MYC (gene 4609)",inactive
same,outcome,[10],inactive
same,outcome,[11],inactive
same,outcome,[12],inactive
same,outcome,[13],inactive
same,outcome,[14],inactive
same,outcome,[15],inactive
same,outcome,[16],inactive
O=C(O)c1ccccc1,outcome,[1],inactive
same,outcome,[2],inactive
same,outcome,[3],inactive
same,outcome,[4],inactive
same,outcome,[5],inactive
same,outcome,[6],inactive
same,outcome,[7],inactive
same,outcome,[17],inactive
same,outcome,[8],inactive
same,outcome,[9],inactive
same,outcome,"MYC, MYC (gene 4609)",inactive
same,outcome,[10],inactive
same,outcome,[11],inactive
same,outcome,[13],inactive
same,outcome,[14],inactive
same,outcome,[15],inactive
same,outcome,[16],inactive
